Measurements published in ChEMBL document CHEMBL1157539, “Thousands of chemical starting points for antimalarial lead identification” (Nature, 2010).

Key:
Assay type in all cases: functional
[1] = test system: Plasmodium falciparum; assay: GSK_TCMDC: Inhibition of Plasmodium falciparum 3D7 in whole red blood cells, using parasite LDH activity as an index of growth. Test compounds present at 2uM
[2] = test system: Plasmodium falciparum; assay: GSK_TCMDC: Inhibition of Plasmodium falciparum Dd2 in whole red blood cells, using parasite LDH activity as an index of growth. Test compounds present at 2uM
[3] = test system: HepG2; assay: GSK_TCMDC: Percent inhibition of human HepG2 cell line. Test compounds present at 10uM.

Compound | Inhibition [1] [%] | Inhibition [2] [%] | Inhibition [3] [%]
CCN1CCN(c2cc(C)c3cc(NC(=O)C=Cc4cccc(OC)c4OC)ccc3n2)CC1 | 99 | 38 | 18
CN(C)C(CNC(=O)c1cc(-c2ccncc2)c(-c2ccc(Cl)c(O)c2)o1)c1ccccc1.O=C(O)C(F)(F)F (configuration not stated) | 91 | 28 | 28
O=C(/C=C/c1ccc(Cl)c(Cl)c1)NCCCCCN1CCC(NC(=O)Nc2ccc(Cl)cc2F)CC1 | 100 | 40 | 100
CC(=O)Nc1ccc(C(=O)Nc2cccc(-c3ccc(-c4nc5cc(F)ccc5[nH]4)s3)c2)cn1 | 100 | 97 | 33
O=C(Nc1cccc([N+](=O)[O-])c1)Nc1cccc(C(F)(F)F)c1 | 92 | 81 | 0
COc1csc2cc(Br)ccc12 | 100 | 0 | 6
COc1cc(Cc2cnc(NCCN3CCNCC3)nc2N)ccc1OCc1ccc(C(F)(F)F)cc1 | 98 | 4 | 12
COc1ccc2nccc([C@@H](O)CN3CCC(NCc4cc5c(cc4F)SCC(=O)N5)CC3)c2n1 | 96 | 27 | 14
O=C(NCc1ccccc1)c1ncn(CCCN2CCC(N3CCCC3)CC2)c1-c1ccc(Cl)c(Cl)c1.O=CO | 89 | 36 | 8
Cc1cc(C2CCN(CCCCNC(=O)c3ccc(NC(=O)c4ccc(Cl)cc4)cc3)CC2)c(C)cc1OC(C)C.Cl | 100 | 92 | 22
O=C(NCCCCCN1CCC(c2ccc(O)cc2)CC1)c1ccc(-c2ccccc2)cc1 | 92 | 0 | 28
CC(C)(C)c1ccc(S(=O)(=O)Nc2cc(Cl)ccc2Cn2ccc(N3CCNCC3)nc2=O)cc1.O=C(O)C(F)(F)F | 95 | 74 | 0
Cc1cc(N(C)C2CCN(CC3CCCCC3)C2)nc(Nc2ccc(Cl)cc2)n1 (configuration not stated) | 98 | 35 | 0
CC(C)=C(C(=O)OCc1ccccc1)N1C(=O)[C@@H](NC(c2ccccc2)(c2ccccc2)c2ccccc2)[C@H]1[S+]([O-])CC(=O)OC(C)(C)C (some centres not stated) | 92 | 78 | 0
CCn1cnc2c(N3CCCCS3(=O)=O)cc(C(=O)N[C@@H](Cc3ccccc3)[C@H](O)CNC3CCOCC3)cc21 | 99 | 87 | 7
COc1ccc2nccc(N3CCN(CCNCc4ccc5c(n4)NC(=O)CO5)CC3)c2c1.Cl | 92 | 5 | 18
CC(C)(C)OC(=O)NCc1ccc(Nc2nnc(-c3ccc(OCC(=O)NCc4cc(C(F)(F)F)cc(C(F)(F)F)c4)c([N+](=O)[O-])c3)o2)cc1 | 97 | 92 | 24
N#Cc1cncc(-c2nc3c(N4CCC(Cc5ccccc5)CC4)cccc3n2C2CCNC2)c1.O=C(O)C(F)(F)F (configuration not stated) | 88 | 7 | 5
CC(Cc1ccc(OCCN2CCN(c3cccc(Cl)c3)CC2)cc1)NCC(O)c1cccc(C(F)(F)F)c1.Cl (configuration not stated) | 99 | 98 | 100
C[C@H](Cc1ccc(OCCCCOc2ccc(C[C@@H](C)NC[C@H](O)c3cccc(Cl)c3)cc2)cc1)NC[C@H](O)c1cccc(Cl)c1 | 100 | 92 | 68
O=C(O[C@@H]1CN[C@H](C#Cc2cc3ncnc(Nc4ccc5c(cnn5Cc5cccc(F)c5)c4)c3s2)C1)N1CCCC1 | 86 | 56 | 9
COc1cc2c(cc1C(F)(F)F)N(C(=O)Nc1cc(-c3ccncc3)cc(-c3cccnc3)c1)CC2 | 95 | 50 | 64
Cc1cc(F)ccc1Oc1nc(Nc2ccc(N3CCOCC3)c(F)c2)nc2c1S(=O)(=O)CCC2.Cl | 96 | 98 | 10
Cc1cc(CN2CCC(N3CC(c4ccccc4)(c4ccccc4)OC3=O)C2)ccc1O (configuration not stated) | 96 | 68 | 0
COC(=O)c1ccc(CC(C)NCC(O)c2ccc(C(O)CNC(C)Cc3ccc(C(=O)OC)cc3)cc2)cc1.O (configuration not stated) | 88 | 13 | 24
O=C(c1ccc(F)cc1)N1CCOC(CCN2CCC(c3ccccc3)CC2)(c2ccc(Cl)c(Cl)c2)C1 (configuration not stated) | 88 | 84 | 29
CN(C)c1ccc(-c2nc3cc(N)ccc3[nH]2)cc1 | 100 | 97 | 1
O=C(/C=C/c1ccc(Cl)c(Cl)c1)N1CCC(CNCc2cccc3cc[nH]c23)CC1 | 85 | 14 | 1
N#Cc1ccc(N2CCN(Cc3cccc(-c4ccc(-c5nc6cc(C(F)(F)F)ccc6[nH]5)s4)c3)CC2)nc1.O=C(O)C(F)(F)F | 96 | 52 | 31
